D2 PAM-1 – human D2 receptor positive allosteric modulation; P14416; DiscoveRx D2 beta-arrestin cells, luminescence, 90 min; 100% = 57 uM dopamine signal; potentiation, % (test concentration not listed); hit rate 0.23% among 360,000; in the data active = potentiation above about 50%; inconclusive = mostly about 30% to 49%
Target sequence (P14416 whole entry, looked up): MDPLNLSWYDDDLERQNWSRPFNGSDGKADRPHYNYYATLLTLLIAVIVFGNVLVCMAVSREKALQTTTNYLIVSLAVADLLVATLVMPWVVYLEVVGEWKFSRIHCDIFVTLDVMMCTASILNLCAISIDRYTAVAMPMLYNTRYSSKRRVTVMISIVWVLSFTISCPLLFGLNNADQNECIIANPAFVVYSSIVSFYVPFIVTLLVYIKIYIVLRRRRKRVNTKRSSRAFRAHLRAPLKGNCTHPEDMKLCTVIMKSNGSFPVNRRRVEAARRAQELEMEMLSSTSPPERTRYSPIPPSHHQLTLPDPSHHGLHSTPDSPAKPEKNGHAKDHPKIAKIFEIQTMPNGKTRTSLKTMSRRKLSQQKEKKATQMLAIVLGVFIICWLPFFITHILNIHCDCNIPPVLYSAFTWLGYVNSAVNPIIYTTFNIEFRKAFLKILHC
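PathHunter D2 cells, attached overnight at 37 deg C, received compound in DMSO plus dopamine at EC20 (50 nM final) for 90 min at 37 deg C. Beta-arrestin recruitment was read as luminescence after 1 h with detection reagent at ambient temperature.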
D2 ag-1 – D2 dopamine receptor (human) agonism; P14416; HEK293 T-REx D2 cells, calcium flux agonist mode; activation, % at 2 µM; hit rate 0.53% among 340,000; AID 485358;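 active = activation over 3 SD above normal in the single-dose calcium agonist read, cut at about 30% in these data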; note: 0% is about no effect
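HEK293 Trex D2 cells, tetracycline-induced, o/n 30 C 5% CO2; no-wash Ca dye, RT 30–90 min; 10-cycle baseline, 23 nl cpd added, kinetic Ca read 180 s; agonist hits = positive Ca response.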
D2 antag – antagonists of human D2 dopamine receptor | AID 485344 | HEK293 TREx D2 cells, calcium flux, dopamine EC80 | inhibition, % at 10 µM | hit rate 2% among 340,000; in the data active = inhibition above about 30%; inactive = below that, where a call was filed; note: 0% is about no effect
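Antagonism is scored as inhibition of an EC80 dopamine-evoked calcium signal in a force-coupled, tetracycline-inducible HEK293 T-REx D2 line, with compound present 180 s before agonist.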
D2 PAM-2 – D2 dopamine receptor (human) potentiation. P14416. HEK293 T-REx D2, calcium flux, EC20 dopamine potentiation. potentiation, % at 10 µM. hit rate 0.34% among 340,000. AID 485347;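 active = potentiation over 3 SD above the plate norm, cut at about 30% in these data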; note: 0% is about no effect
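Tetracycline-induced Hek293 Trex D2 cells, force-coupled to calcium, loaded with no-wash calcium dye. Compound added with 180 s kinetic read for agonism, then EC20 dopamine and a further 180 s read for potentiation.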
D2 ag-2 – agonists of human D2 dopamine receptor (beta-arrestin) | P14416 | DiscoveRx PathHunter D2 beta-arrestin, luminescence, 90 min; 100% = 57 uM dopamine signal | activation, % (no concentration beside the values) | hit rate 0.084% among 360,000 | AID 624465; in the data active = activation above about 40%; inconclusive = between about 15% and that limit
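DiscoveRx PathHunter D2 beta-arrestin cells (2,100/well) attached overnight, then compound-stimulated 90 min at 37 C in HBSS/10 mM HEPES/0.1% Tween-20 buffer; beta-galactosidase complementation read by luminescence after 1 h at ambient temperature. Dopamine 57 uM final (EC100) as control.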
D3 ag – confirmation of human D3 dopamine receptor agonists, beta-arrestin; DiscoveRx D3 beta-arrestin cells, luminescence, 90 min; Potency, µM (series often up to 76.9 µM), without a hit: at the top dose activation, hits mostly activators; hit rate 4% among 2,300; shares compounds with D2 ag-1;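 note: potency is the fitted concentration of half-maximal effect; 100% = dopamine control response; nearly all actives have a fitted effect of over 70% in size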
D2 ag-3 – counter-screen for D3 agonists: human D2 dopamine receptor agonism; shares compounds with D2 ag-1; DiscoveRx PathHunter D2 beta-arrestin, luminescence, 90 min; response scale: percent relative to full dopamine signal; Potency, µM (doses to about 76.9 µM), inactives show at the highest dose activation, hits mostly activators; hit rate 5.9% among 2,300; note: potency is the fitted concentration of half-maximal effect; % of control where 0% means no effect; nearly all actives have a fitted effect of over 70% in size
Numbers without * were called inactive; ? = inconclusive; nt = not tested or not shown. Hits are enriched below; roughly 2.4% of the tested compounds scored in any of these assays. Unless noted, calls come from the whole dose curve; as a rule, active = well fitted activation curve with a large enough effect; inconclusive = small, poorly fitted or top-dose-only effect; inactive = flat fitted curve, though single readings scatter.

SMILES	D2 PAM-1	D2 ag-1	D2 antag	D2 PAM-2	D2 ag-2	D3 ag	D2 ag-3
Fc1ccc(N2CCN(Cc3cn[nH]c3-c3ccccc3)CC2)cc1	-14.8	6.0	-4.2	-14.5	0.9	nt	nt
Cc1ccc(NC2=C(Cl)C(=O)c3ccccc3C2=O)cc1	20.7	0.4	15.6	-3.8	8.3	nt	nt
Cc1cccc(Nc2nc(N)nc(CN3CCN(c4ccccc4)CC3)n2)c1	?	70.6*	50.8*	-28.2	?	28.3%	?
CCOCCCn1c(=N)c(C(=O)NCc2cccnc2)cc2c(=O)n3ccccc3nc21	nt	1.0	nt	-7.7	nt	nt	nt
NC(N)=NC(N)=Nc1cccc2ccccc12	-3.0	0.7	3.5	3.3	6.2	nt	nt
COc1ccc(NC(=O)c2ccc(-c3cccc(Cl)c3C)o2)cc1	nt	0.3	nt	-7.5	nt	nt	nt
O=C(NC1(C(F)(F)F)NC(=O)N(c2ccccc2)C1=O)c1cccs1 (stereo not given)	-11.9	-0.1	29.6	-5.5	-5.4	8.8%	-3.9%
CCN(CC(=O)Nc1ccc(OC)cc1)C(=O)Cc1ccc(OC)c(S(=O)(=O)N2CCOCC2)c1	-6.5	-0.8	15.3	-8.4	-0.8	-7.2%	-0.6%
CCOc1ccc(NC(=O)CN(C)C(=O)C2CSC3(C)CCC(=O)N23)cc1OCC (stereo not given)	-0.5	0.0	8.6	-2.5	0.7	-2.5%	-0.6%
Cc1ccc(-c2nnc(SCC(=O)N3CCCc4ccccc43)o2)cc1	nt	nt	nt	0.6	nt	nt	nt
Nc1nc(CN2CCN(c3ccc(F)cc3)CC2)nc(N2CCCc3ccccc32)n1	-9.5	59.8*	54.4*	-28.6	11.1	8.6%	24.3%
CCOc1ccc(NC(=O)CN(C)C(=O)CCC2CCCCC2)cc1OCC	-16.4	-1.4	12.1	5.9	1.8	-4.2%	0.5%
COc1cccc(CNC(=O)C(C)n2ncn3cccc3c2=O)c1OC (stereo not given)	nt	-0.7	nt	nt	nt	nt	nt
FC(F)(F)c1cc(-c2ccccc2)nc(NC2CCCC2)n1	-5.1	58.4*	10.9	-9.6	-2.6	-7.4%	-0.7%
Cc1nc2nc(NC(=O)C(C)C)[nH]n2c(=O)c1Cc1ccccc1	nt	0.0	nt	13.1	nt	nt	nt
COC(=O)c1c(C)sc(-c2c(-c3ccc4c(c3)OCCO4)[nH]c3c2c(=O)[nH]c(=O)n3C)c1O	nt	7.4	nt	10.9	nt	nt	nt
COc1ccc(CC(=O)OC(C)C(=O)c2ccc(C)cc2)cc1 (stereo not given)	-1.8	1.8	1.0	1.8	-6.2	nt	nt
Cc1ccc2[nH]c(C)c(CCNC(=O)c3cc4cc(Br)ccc4oc3=O)c2c1	nt	0.1	nt	3.0	nt	nt	nt
Cc1ccc(NC(=S)N2CCN(c3ccccn3)CC2)c(C)c1	-1.4	34.1*	30.9*	-9.8	-2.5	2.5%	3.2%
CCCCn1c(-c2nonc2N)nc2ccccc21	-20.7	1.5	1.3	0.4	-1.5	nt	nt
Cc1nn(-c2ccccc2)c(Cl)c1C(=O)NNC(=O)c1ccncc1	9.4	0.2	7.3	4.2	-1.5	-7.9%	-4.1%
O=C(Nc1cc(Cl)cc(Cl)c1)c1ccc(F)c(S(=O)(=O)NC2CCCCC2)c1	nt	0.9	nt	5.4	nt	nt	nt
Cc1ccccc1OC(=O)CSc1nnc(-c2ccc3c(c2)OCO3)o1	nt	-0.8	nt	0.6	nt	nt	nt
CC(C)OCCCn1c(=O)c2ccccc2n2c(CCC(=O)N3CCN(c4ccccn4)CC3)nnc12	1.2	67.4*	24.6	-15.5	12.6	-2.0%	4.5%
COc1ccc(-n2c(C)cc(C)c(C(C)=O)c2=S)cc1	1.4	53.5*	0.6	-19.0	-1.0	-4.3%	-1.9%
SMILES	D2 PAM-1	D2 ag-1	D2 antag	D2 PAM-2	D2 ag-2	D3 ag	D2 ag-3
CCOC(=O)NC(=O)/C(C#N)=N\Nc1cccc(Cl)c1	-2.3	6.8	38.1*	9.3	4.5	9.2%	-1.7%
N#C/C(=C\c1ccc(N2CCOCC2)o1)C(=O)Nc1ccc(O)cc1	-12.6	17.1	-0.6	12.1	-7.8	nt	nt
Cc1ccc(NC(=O)c2nc[nH]c2C(=O)NC2CCN(C(=O)OC(C)(C)C)CC2)cc1	-8.1	nt	nt	nt	-2.2	nt	nt
O=C(Nc1ccnn1C1CCN(CCCc2ccccc2)CC1)c1ccccc1	-7.4	17.4	43.6*	-15.4	-1.4	-3.8%	4.7%
O=C(c1ccco1)N1CCN=C1SCc1c(F)cccc1Cl	-27.9	37.2*	-8.0	-10.1	-1.9	-15.4%	-1.5%
O=C(NCc1ccco1)c1ccc2sc([C@@H]3O[C@H](CO)[C@@H](O)[C@H]3O)nc2c1	-12.4	nt	nt	nt	-6.3	nt	nt
O=C(Cn1cncn1)N/N=C/c1cc([N+](=O)[O-])ccc1O	-24.1	-0.1	51.9*	-9.9	-10.2	2.5%	-14.5%
O=S(=O)(Cc1ccccc1)N1CCC(N2CCN(c3ccccc3)CC2)CC1	-4.1	82.6*	88.6*	-18.7	?	?	?
CN(C)CCOc1ccccc1-c1ccccc1	-14.8	nt	nt	nt	-0.9	nt	nt
Cn1ccc(C(=O)Nc2ccc3c(c2)OCCO3)n1	4.2	0.2	22.1	8.2	3.4	-4.7%	-3.3%
Cc1ccc(N2CCN(CCc3nc4cc(NS(C)(=O)=O)ccc4n3C)CC2)cc1	-36.0	0.2	11.3	-39.0	0.4	nt	nt
O=C(Nc1ccc(F)cc1Cl)c1cnc(N2CCOCC2)c2ccccc12	nt	0.9	nt	6.7	nt	nt	nt
CCCCCn1c(S(=O)(=O)O)nc2ccccc21	2.9	0.2	-11.4	-9.6	0.2	nt	nt
CCc1cccc(N2C(=O)N(Cc3c(F)cccc3Cl)c3ccccc3S2(=O)=O)c1	nt	0.4	nt	10.1	nt	nt	nt
CCc1ccccc1NS(=O)(=O)c1cc(Br)cc2c1N(C(=O)C1CC1)CC2	nt	-0.9	nt	-9.8	nt	nt	nt
C[C@@H](CN1CCC(Cc2ccccc2)CC1)[C@@H](O)c1ccc(O)cc1	6.3	nt	nt	nt	-3.7	7.0%	26.8%
COCCNc1nc(Nc2ccc(F)cc2)c2sccc2n1	-6.9	nt	nt	nt	-4.6	nt	nt
C=CC[C@H]1Cc2c(cccc2[N+](=O)[O-])[C@H](CC=C)N1	13.5	36.2*	58.9*	nt	?	?	?
COc1cc(OC)c(NC(=O)N2CCc3c([nH]c4ccccc34)C2c2ccccc2F)cc1Cl (stereo not given)	nt	nt	nt	-1.3	nt	nt	nt
CC(=O)c1ccc(N2CCN(c3ccc(NC(=O)c4cccs4)cc3C(=O)O)CC2)cc1	nt	nt	nt	5.5	nt	nt	nt
